The values below come from PubChem BioAssay (Tox21).

Where “and” joins values, the source holds several entries; their conditions need not be identical. Equal values may be shown once. Results filed as inconclusive are left out. Some structures have more than one record in an assay (separate samples or runs), and their calls can disagree. Calls of active or inactive are those of the source. Unless noted, the call rests on the fitted dose curve.

Test [1] is described as follows: qHTS assay to identify small molecule agonists of the sonic hedgehog signaling (Shh) pathway (AID 1259368).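 Further: NIH/3T3-derived 3T3Gli1-Luc cells carrying a stable Gli1-driven firefly luciferase reporter; series mostly up to about 92 µM; nearly all actives have a fitted effect of over 15% in size.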 A digest of the protocol: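 Quantitative high-throughput format using a Gli1-driven firefly luciferase reporter line derived from NIH/3T3 cells. After a 24 hr compound treatment at 37 C and 5% CO2, luminescence reported Gli1 response element activity.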
Test [2] in a line: qHTS assay to identify small molecule antagonists of the sonic hedgehog signaling (Shh) pathway (AID 1259369). Further: nearly all actives have a fitted effect of over 45% in size. Further: potency means the concentration at half of the fitted maximal effect. The gist of the method: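 Stable Gli1-Luc reporter NIH/3T3 clone; quantitative HTS in stimulated mode with conditioned medium. Luminescence measured after 24hr compound treatment at 37 C.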
A general note: Quantitative high-throughput screening tests each substance at several concentrations.

The nature of test [3]: qHTS assay to identify small molecule agonists of the androgen receptor (AR) signaling pathway in the presence of an antagonist - cell viability counter screen (AID 1259379; active means well fitted curve in the direction sought with a large enough effect in the repeat runs; an effect the other way counts as inactive or inconclusive;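 further: MDA-kb2 human breast cancer cells carrying an MMTV luciferase reporter; series mostly up to about 92 µM; nearly all actives have a fitted effect of over 25% in size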). The gist of the method: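 Nilutamide-containing (3.0uM final) MDA-kb2 cultures, 3,000 cells/well, were treated with compounds across 15 concentrations. After 16 hr at 37C with no CO2, cell viability was determined by CellTiter-Fluor fluorescence in the luciferase assay wells.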

Test [4] can be described thus: qHTS assay to identify small molecule antagonists of the estrogen receptor beta (ER-beta) signaling pathway - cell viability counter screen (AID 1259382; active means well fitted curve in the direction sought with a large enough effect in the repeat runs; an effect the other way counts as inactive or inconclusive; further: series mostly up to about 92 µM; nearly all actives have a fitted effect of over 55% in size). A digest of the protocol: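 Viability is scored by CellTiter-Glo luminescence (30 min, room temperature) in ER-beta-UAS-bla HEK293T wells already read for reporter fluorescence. Compound exposure lasts 16 hr at 37C alongside 1nM 17-beta-estradiol in charcoal-stripped serum medium.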

Test [5] can be described thus: qHTS assay to identify small molecule agonists or antagonists of the thyroid stimulating hormone receptor (TSHR) signaling pathway - wild type cell line counter screen (AID 1259384). The gist of the method:
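Wild-type Hek293 cells, 800/well, 18 h at 37C, then compound with Ro20-1724 for 30 min RT. cAMP by HTRF (cAMP-d2/anti-cAMP cryptate), 1 h RT, fluorescence read. 15 concentrations, triplicates.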

Test [6] concerns the target Thyrotropin receptor (Homo sapiens) (UniProt P16473). Put plainly: qHTS assay to identify small molecule antagonists of the thyroid stimulating hormone receptor (TSHR) signaling pathway (AID 1259385). Further: nearly all actives have a fitted effect of over 20% in size. The gist of the method:
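TSHR-HEK293 cells (800/well) plated 18 h, then compounds with Ro20-1724 and TSH at 1.5 ng/mL final, 30 min at room temperature. cAMP quantified by HTRF (cAMP-d2/anti-cAMP-cryptate, 1 h); 15 concentrations in triplicate.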

A short description of test [7]: qHTS assay to identify small molecule agonists of the estrogen receptor alpha (ER-alpha) signaling pathway in the presence of an antagonist - cell viability counter screen (AID 1259386; active means well fitted curve in the direction sought with a large enough effect in the repeat runs; an effect the other way counts as inactive or inconclusive;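 further: series mostly up to about 92 µM; cells exposed to compounds for 22 h at 37 °C before the viability read; nearly all actives have a fitted effect of over 30% in size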). The gist of the method:
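In this counter screen, compound effects on VM7Luc4E2 viability were tested in the presence of the antagonist ICI-182,780 at 10.0nM final. Compounds were dosed at 15 concentrations, exposure lasted 22hr, and the CellTiter-Fluor signal was read.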

Test [8] concerns the target Progesterone receptor (Homo sapiens) (UniProt P06401). Put plainly: qHTS assay to identify small molecule antagonists of the progesterone receptor (PR) signaling pathway (AID 1346795; active means well fitted inhibition curve with a large enough effect in the signal ratio in the repeat runs, not every such curve was filed as active; the % refers to the signal ratio; further: potency means the concentration at half of the fitted maximal effect). The gist of the method:
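PR-UAS-bla HEK293T cells with beta-lactamase reporter under UAS control, in 2% charcoal-stripped FBS, treated with compounds plus 1 nM promegestone (R5020, final) for 16 hr at 37C. Read-out: FRET beta-lactamase substrate fluorescence after 2 hr at room temperature.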

Test [9] can be described thus: qHTS assay to identify small molecule antagonists of the TGF-beta/Smad signaling pathway - cell viability counter screen (AID 1346824; active means well fitted curve in the direction sought with a large enough effect in the repeat runs; an effect the other way counts as inactive or inconclusive; further: nearly all actives have a fitted effect of over 50% in size). A digest of the protocol:
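SBE-bla HEK 293T cells, incubated overnight, then compound plus 0.25 ng/mL TGF-beta1 (stock added) for 5 hr at 37 C. Viability was read in the same wells by CellTiter-Glo luminescence after 30 min at room temperature.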

The nature of test [10]: qHTS assay to identify small molecule agonists of the TGF-beta/Smad signaling pathway - cell viability counter screen (AID 1346829; active means well fitted curve in the direction sought with a large enough effect in the repeat runs; an effect the other way counts as inactive or inconclusive; further: top concentration of the series differs between compounds; nearly all actives have a fitted effect of over 45% in size). A digest of the protocol: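 Compound-treated SBE-bla HEK 293T cells (5 hr, 37 C) were assessed for viability with CellTiter-Glo in parallel with the reporter read.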
Test [11] is described as follows: qHTS assay to identify small molecule agonists of the TGF-beta/Smad signaling pathway (AID 1346859; active means well fitted activation curve with a large enough effect in the signal ratio in the repeat runs, not every such curve was filed as active; the % refers to the signal ratio; further: series mostly up to about 77 µM). The gist of the method:
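SBE-bla HEK293T cells plated overnight, then compound exposure for 5 h at 37 C. Beta-lactamase reporter read with LiveBLAzer B/G FRET substrate after 2 h at room temperature, fluorescence at 405 nm excitation, 460/530 nm emission.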

Test [12] has as its target Thyrotropin-releasing hormone receptor (Homo sapiens) (UniProt P34981). Put plainly: qHTS assay to identify small molecule antagonists of the thyrotropin-releasing hormone receptor (TRHR) signaling pathway (AID 1346877; active means well fitted inhibition curve with a large enough effect in the repeat runs, not every such curve was filed as active; further: series mostly up to about 51 µM). The gist of the method:
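Kinetic fluorescence (3 min, 1 s resolution) following stimulation with TRH at 1 nM final; HEK293 cells bearing human TRHR; 5 min compound preincubation at RT; concentration-response over 15 points, triplicates.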

Test [13] is described as follows: qHTS assay to identify small molecule agonists of the estrogen receptor beta (ER-beta) signaling pathway - cell viability counter screen (AID 1259380; active means well fitted curve in the direction sought with a large enough effect in the repeat runs; an effect the other way counts as inactive or inconclusive; further: nearly all actives have a fitted effect of over 30% in size). A digest of the protocol:
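Steps: plate ER-beta-UAS-bla HEK293T cells, rest 6 hr; add compounds in DMSO; incubate 16 hr at 37C, 5% CO2; add FRET substrate 2 hr; add CellTiter-Glo, wait 30 min at room temperature; read luminescence.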

Test [14] deals with Progesterone receptor (Homo sapiens) (UniProt P06401). The test is described as follows: qHTS assay to identify small molecule agonists of the progesterone receptor (PR) signaling pathway (AID 1346784). Further: nearly all actives have a fitted effect of over 30% in size. Further: potency means the concentration at half of the fitted maximal effect. The gist of the method:
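PR-UAS-bla HEK 293T cells (beta-lactamase reporter under UAS) in 2% charcoal-stripped FBS, dosed with 23 nL compound after 6 hr, incubated 16hr at 37C. LiveBLAzer B/G FRET substrate added, fluorescence read after 2 hours.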

Test [15] is described as follows: qHTS assay to identify small molecule antagonists of the progesterone receptor (PR) signaling pathway - cell viability counter screen (AID 1346798; active means well fitted curve in the direction sought with a large enough effect in the repeat runs; an effect the other way counts as inactive or inconclusive; further: series mostly up to about 92 µM; nearly all actives have a fitted effect of over 50% in size). A digest of the protocol:
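PR-UAS-bla HEK293T cells, 3,000/well in 2% charcoal-stripped FBS medium, dosed with compounds plus R5020 agonist and incubated 16 h at 37C. Viability then measured in the same wells by CellTiter-Glo luminescence after 30 min at RT.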

Test [16] is described as follows: qHTS assay to identify small molecule agonists of the progesterone receptor (PR) signaling pathway - cell viability counter screen (AID 1346799). Further: nearly all actives have a fitted effect of over 45% in size. The gist of the method: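 Counter screen in the PR-UAS-bla HEK293T wells (2% charcoal-stripped FBS, 16 h compound exposure at 37 C) after the bla read. CellTiter-Glo added, 30 min at room temperature, luminescence read as cell viability.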

The target of test [17] is Estrogen receptor (Homo sapiens) (UniProt P03372). Put plainly: qHTS assay to identify small molecule agonists of the estrogen receptor alpha (ER-alpha) signaling pathway in the presence of an antagonist (AID 1259383). Further: top concentration of the series differs between compounds; nearly all actives have a fitted effect of over 15% in size. The gist of the method: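 Readout was ERE-driven luciferase luminescence in VM7Luc4E2 cells, which express full-length ER-alpha endogenously. Compounds were tested at 15 concentrations for 22hr alongside 10.0nM ICI-182,780 (final concentration).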
Estrogen receptor (Homo sapiens), sequence (P03372 whole entry, looked up): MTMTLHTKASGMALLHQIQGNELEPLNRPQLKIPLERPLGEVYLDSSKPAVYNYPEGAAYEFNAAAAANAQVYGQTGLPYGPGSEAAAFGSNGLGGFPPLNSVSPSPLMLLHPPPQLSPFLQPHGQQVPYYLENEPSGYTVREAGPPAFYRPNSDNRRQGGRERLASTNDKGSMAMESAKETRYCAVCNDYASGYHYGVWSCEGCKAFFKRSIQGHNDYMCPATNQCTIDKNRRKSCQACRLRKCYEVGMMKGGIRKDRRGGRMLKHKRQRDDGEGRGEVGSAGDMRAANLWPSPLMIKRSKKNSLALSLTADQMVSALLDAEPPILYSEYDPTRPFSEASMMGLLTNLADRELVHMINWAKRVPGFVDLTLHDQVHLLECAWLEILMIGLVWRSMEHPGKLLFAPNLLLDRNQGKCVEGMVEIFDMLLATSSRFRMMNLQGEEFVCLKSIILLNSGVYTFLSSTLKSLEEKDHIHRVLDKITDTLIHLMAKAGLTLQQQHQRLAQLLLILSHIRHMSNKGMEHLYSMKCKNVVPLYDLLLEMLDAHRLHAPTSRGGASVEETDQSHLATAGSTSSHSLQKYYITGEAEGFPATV

The target in test [18] is Estrogen receptor beta (Homo sapiens) (UniProt Q92731). The test is described as follows: qHTS assay to identify small molecule agonists of the estrogen receptor beta (ER-beta) signaling pathway (AID 1259377; active means well fitted activation curve with a large enough effect in the signal ratio in the repeat runs, not every such curve was filed as active; the % refers to the signal ratio). The gist of the method:
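ER-beta-UAS-bla HEK293T cells in medium with 2% charcoal-stripped FBS were exposed to compounds for 16 h at 37C. Beta-lactamase reporter activity was read as fluorescence after 2 h with LiveBLAzer B/G FRET substrate at room temperature.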

The target of test [19] is Androgen receptor (Homo sapiens) (UniProt P10275). The test is described as follows: qHTS assay to identify small molecule agonists of the androgen receptor (AR) signaling pathway in the presence of an antagonist (AID 1259381). Further: nearly all actives have a fitted effect of over 15% in size. A digest of the protocol: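 Reporter-gene luminescence from MDA-kb2 cells exposed 16hr at 37C (0% CO2) to 15-point compound titrations with 3.0uM final nilutamide as AR antagonist.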
Androgen receptor (Homo sapiens), sequence (P10275 whole entry, looked up): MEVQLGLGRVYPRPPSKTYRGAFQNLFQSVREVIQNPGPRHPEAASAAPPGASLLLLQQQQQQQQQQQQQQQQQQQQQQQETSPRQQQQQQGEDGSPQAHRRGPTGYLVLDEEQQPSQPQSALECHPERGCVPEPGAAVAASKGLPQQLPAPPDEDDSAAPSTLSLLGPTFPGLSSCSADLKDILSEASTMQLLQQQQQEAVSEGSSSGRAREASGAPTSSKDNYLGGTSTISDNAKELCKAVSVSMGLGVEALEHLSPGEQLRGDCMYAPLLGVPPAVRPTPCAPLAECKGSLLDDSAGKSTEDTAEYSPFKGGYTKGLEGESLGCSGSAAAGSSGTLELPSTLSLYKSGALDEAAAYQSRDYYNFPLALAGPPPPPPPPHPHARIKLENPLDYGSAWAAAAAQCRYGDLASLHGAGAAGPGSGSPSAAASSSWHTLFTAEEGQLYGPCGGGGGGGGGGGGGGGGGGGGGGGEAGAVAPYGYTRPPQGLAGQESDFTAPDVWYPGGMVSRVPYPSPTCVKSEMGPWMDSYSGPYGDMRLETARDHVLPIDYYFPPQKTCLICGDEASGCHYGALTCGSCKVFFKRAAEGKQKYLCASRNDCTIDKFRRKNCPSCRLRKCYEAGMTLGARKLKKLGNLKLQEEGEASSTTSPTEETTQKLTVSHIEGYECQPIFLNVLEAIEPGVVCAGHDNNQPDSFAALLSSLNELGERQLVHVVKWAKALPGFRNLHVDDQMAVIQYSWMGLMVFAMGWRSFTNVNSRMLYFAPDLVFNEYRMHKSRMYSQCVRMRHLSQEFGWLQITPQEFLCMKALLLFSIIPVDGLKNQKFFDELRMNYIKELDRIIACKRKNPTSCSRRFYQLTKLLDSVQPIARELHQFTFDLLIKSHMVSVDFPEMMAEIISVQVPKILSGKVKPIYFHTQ

Thyrotropin receptor (Homo sapiens), sequence (P16473 whole entry, looked up): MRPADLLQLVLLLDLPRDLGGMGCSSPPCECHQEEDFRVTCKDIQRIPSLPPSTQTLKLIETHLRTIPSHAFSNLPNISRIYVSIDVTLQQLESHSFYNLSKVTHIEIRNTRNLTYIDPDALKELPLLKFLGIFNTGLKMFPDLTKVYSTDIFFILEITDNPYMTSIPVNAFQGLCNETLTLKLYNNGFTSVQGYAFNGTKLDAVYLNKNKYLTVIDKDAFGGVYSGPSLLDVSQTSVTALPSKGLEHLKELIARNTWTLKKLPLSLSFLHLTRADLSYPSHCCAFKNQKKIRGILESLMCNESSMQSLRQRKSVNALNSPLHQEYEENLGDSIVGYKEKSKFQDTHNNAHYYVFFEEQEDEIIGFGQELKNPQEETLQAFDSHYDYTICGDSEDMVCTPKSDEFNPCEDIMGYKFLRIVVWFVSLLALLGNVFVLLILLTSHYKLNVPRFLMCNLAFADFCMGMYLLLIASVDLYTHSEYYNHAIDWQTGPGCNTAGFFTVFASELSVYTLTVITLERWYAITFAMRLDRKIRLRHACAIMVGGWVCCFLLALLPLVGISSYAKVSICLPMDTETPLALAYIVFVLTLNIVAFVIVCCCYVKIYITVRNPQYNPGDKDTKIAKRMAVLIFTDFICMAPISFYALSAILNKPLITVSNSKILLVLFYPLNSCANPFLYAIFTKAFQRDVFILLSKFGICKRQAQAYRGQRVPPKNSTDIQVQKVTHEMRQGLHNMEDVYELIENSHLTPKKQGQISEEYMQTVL
Thyrotropin-releasing hormone receptor (Homo sapiens), sequence (P34981 whole entry, looked up): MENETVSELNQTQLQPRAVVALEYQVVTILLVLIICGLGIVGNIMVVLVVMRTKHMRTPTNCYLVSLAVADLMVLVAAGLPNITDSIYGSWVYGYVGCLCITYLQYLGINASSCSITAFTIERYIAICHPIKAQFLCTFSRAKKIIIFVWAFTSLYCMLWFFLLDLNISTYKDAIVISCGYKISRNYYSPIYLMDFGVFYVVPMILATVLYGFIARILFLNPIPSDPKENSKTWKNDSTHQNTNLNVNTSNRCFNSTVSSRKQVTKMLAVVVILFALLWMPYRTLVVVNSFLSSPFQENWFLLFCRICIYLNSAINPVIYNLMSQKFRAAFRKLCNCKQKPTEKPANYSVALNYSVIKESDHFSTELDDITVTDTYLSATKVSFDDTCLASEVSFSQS
Estrogen receptor beta (Homo sapiens), sequence (Q92731 whole entry, looked up): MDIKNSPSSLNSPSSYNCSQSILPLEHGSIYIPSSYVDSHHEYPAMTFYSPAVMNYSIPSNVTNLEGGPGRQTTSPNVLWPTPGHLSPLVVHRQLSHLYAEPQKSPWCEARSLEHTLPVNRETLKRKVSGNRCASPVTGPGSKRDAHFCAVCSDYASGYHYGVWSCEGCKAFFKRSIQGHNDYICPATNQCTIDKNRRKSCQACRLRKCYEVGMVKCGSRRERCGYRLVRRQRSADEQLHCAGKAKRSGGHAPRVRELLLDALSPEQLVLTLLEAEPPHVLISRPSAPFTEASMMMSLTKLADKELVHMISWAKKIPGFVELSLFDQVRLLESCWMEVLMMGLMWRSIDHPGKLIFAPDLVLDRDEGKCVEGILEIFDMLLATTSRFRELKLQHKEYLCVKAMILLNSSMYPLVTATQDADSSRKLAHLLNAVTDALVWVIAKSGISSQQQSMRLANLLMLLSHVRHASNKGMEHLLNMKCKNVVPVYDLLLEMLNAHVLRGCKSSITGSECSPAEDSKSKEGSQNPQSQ
Progesterone receptor (Homo sapiens), sequence (P06401 whole entry, looked up): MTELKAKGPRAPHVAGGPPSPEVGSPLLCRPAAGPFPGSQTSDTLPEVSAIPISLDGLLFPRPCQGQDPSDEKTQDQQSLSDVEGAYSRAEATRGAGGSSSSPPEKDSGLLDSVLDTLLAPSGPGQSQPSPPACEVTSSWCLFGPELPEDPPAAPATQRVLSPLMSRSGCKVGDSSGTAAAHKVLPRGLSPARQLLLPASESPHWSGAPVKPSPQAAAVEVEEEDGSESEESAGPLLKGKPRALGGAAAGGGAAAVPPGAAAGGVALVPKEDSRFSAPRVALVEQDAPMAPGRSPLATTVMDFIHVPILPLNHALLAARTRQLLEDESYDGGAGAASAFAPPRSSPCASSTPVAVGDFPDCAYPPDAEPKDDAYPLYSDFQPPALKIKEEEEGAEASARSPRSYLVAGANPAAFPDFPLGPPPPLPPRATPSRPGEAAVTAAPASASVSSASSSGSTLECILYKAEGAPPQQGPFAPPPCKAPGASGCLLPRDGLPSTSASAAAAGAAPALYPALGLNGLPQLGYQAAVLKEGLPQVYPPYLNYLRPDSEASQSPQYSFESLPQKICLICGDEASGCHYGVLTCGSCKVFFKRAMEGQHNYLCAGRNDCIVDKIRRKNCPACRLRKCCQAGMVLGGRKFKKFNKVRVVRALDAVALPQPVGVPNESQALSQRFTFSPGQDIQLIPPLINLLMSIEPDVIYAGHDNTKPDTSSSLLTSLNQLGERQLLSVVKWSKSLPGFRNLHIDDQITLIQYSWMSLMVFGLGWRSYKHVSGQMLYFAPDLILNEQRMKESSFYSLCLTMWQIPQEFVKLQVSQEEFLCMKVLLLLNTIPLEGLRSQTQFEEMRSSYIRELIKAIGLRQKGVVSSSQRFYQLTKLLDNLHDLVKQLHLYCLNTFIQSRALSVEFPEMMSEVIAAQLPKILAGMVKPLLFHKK

As for `CCCCCc1cc(O)cc(O)c1`, the Potency entry in [1], in [3], in test [4], in test [7], in test [9] and in test [10] was “inactive” in each case. For the same molecule, the Potency entry in [12] is “inactive”. For the same molecule, the Potency in test [2] is 24.4 µM (active) and 19.3 µM (active); in test [8] it was 68.9 µM (active) and 21.7 µM (active). Moreover, the call in [5], in [6] and in test [11] was inactive.

For `COc1ccc(C(CN(C)C)C2(O)CCCCC2)cc1` (centres undefined), the Potency result in [1], in [2], in test [3], in test [13], in test [4] and in [7] was “inactive” in each case. Further, the Potency result in [14], in test [8], in test [15], in [16], in test [9] and in test [10] was “inactive” in each case. Also, the result in test [5], in [6] and in test [11] was inactive.

For the molecule `CCCCCCOC(=O)c1ccccc1C(=O)OCCCCCC`, the Potency entry in [1], in [2], in [3], in test [13], in test [4] and in [17] was “inactive” in each case. For the same molecule, the Potency result in [7], in [15], in test [16], in [9], in test [10] and in [12] was “inactive” in each case. Further, the result in test [5], in [6] and in test [11] was inactive.

`Cc1cccc(N)c1N`: the Potency in test [2] is 29.6 µM (active) and inactive. The Potency entry in [18], in test [3], in [7], in test [15], in test [16] and in [9] was “inactive” in each case. Besides, the Potency entry in test [10] and in [12] was “inactive” throughout. Further, the outcome in test [5], in [6] and in test [11] was inactive.

Consider `N#Cc1cc(Br)c(O)c(Br)c1`, for which the Potency entry in test [1], in test [3], in test [19], in [17], in [7] and in test [14] was “inactive” throughout. Besides, the Potency entry in test [8], in [9], in test [10] and in test [12] was “inactive” throughout. Moreover, the Potency in test [2] is 15.3 µM (active) and 7.41 µM (active). The call in test [5], in test [6] and in test [11] was inactive.

For `C1=Cc2cccc3cccc1c23`, the Potency result in test [1], in test [2], in [3], in [4], in test [7] and in [8] was “inactive” in each case. For the same molecule, the Potency entry in test [15], in test [16], in test [9], in test [10] and in [12] was “inactive” throughout. Further, the molecule was classed as inactive in test [5], in test [6] and in test [11]. Also, in [14], the Potency was 60.1 µM (active) and inactive.

Consider `CCCCOCCOP(=O)(OCCOCCCC)OCCOCCCC`, for which the Potency result in test [1], in test [18], in [3], in test [17], in [7] and in test [15] was “inactive” in each case. Also, the Potency result in [16], in [9] and in test [10] was “inactive” in each case. Further, the outcome in test [5], in test [6] and in test [11] was inactive.

In the case of `Cc1ccc(OP(=O)(Oc2ccc(C)cc2)Oc2ccc(C)cc2)cc1`, the Potency result in test [1], in test [2], in test [3], in [4], in [7] and in [14] was “inactive” throughout. In addition, the Potency entry in [16], in test [9], in test [10] and in test [12] was “inactive” throughout. The molecule was classed as inactive in [5], in test [6] and in [11]. For the same molecule, the Potency in test [8] was 15.4 µM (active).
